30 compounds from PubChem BioAssay (EPA / NIEHS) can be followed below.

Molecules are shown by their SMILES. Several values for one entry are separate records, joined by “and”; a condition that tells them apart may be missing. Identical values can stand only once. Some structures have more than one record in an assay (separate samples or runs), and their calls can disagree. Activity calls are given as the source filed them. How the source made its calls: active means hit-call score of the fitted dose curve at least 0.9, where 1 is the maximum; inactive means score below 0.9.

Read-out in the experiment: Plasminogen activator inhibitor-1 (PAI1), SERPINE1 (gene 5054)
Description: BSK_KF3CT_PAI1: BioMAP Diversity Plus: KF3CT Assay for Plasminogen activator inhibitor-1 (PAI1) Biomarker Activity (AID 2284252). The settings on record: primary human keratinocytes with fibroblasts. The gist of the method:
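Human keratinocyte/foreskin fibroblast co-culture dosed for 24 h; PAI-1 measured by ELISA, fitted in positive direction against DMSO baseline. Parallel SRB total-protein staining (0.1% SRB, 560 nm) assesses overt cytotoxicity.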
Take `OCCCC(F)(F)C(F)(F)C(F)(F)F`: the result was inactive. Consider `O=C(O)C(F)(F)C(F)(F)OC(F)(F)F`, for which the result was inactive. For `OCC(F)(F)C(F)(F)C(F)(F)C(F)F`, the AC50 (as a rule, the concentration giving half of the maximal activity seen) is 1.23 µM (active) and the result was inactive. As for `O=C(CC(=O)C(F)(F)C(F)(F)F)C(F)(F)F`, the outcome was inactive. `O=C(Cl)C(F)(F)C(F)(F)C(F)(F)C(F)(F)C(F)(F)C(F)(F)C(F)(F)C(F)(F)F`: the AC50 was 41.1 µM (active) and 38.8 µM (active) and 22.7 µM (active). Turning to `C=C(C)C(=O)OCC(F)(F)C(F)(F)C(F)(F)F`, the outcome was inactive.

Take `FC(F)(F)C(F)(F)C(F)(F)C(F)(F)C(F)(F)C(F)(F)CCS`: the outcome was inactive.

Take `FC(F)(F)C(F)(F)C(F)(F)C(F)(F)C(F)(F)C(F)(F)C(F)(F)C(F)(F)CCS`: the outcome was inactive. On to `OCCCC(F)(F)C(F)(F)C(F)(F)C(F)(F)C(F)(F)C(F)(F)C(F)(F)F`, for which the concentration at half-maximal activity (AC50) is 21.7 µM (active) and 46.1 µM (active). With `CCO[Si](CCC(F)(F)C(F)(F)C(F)(F)C(F)(F)C(F)(F)C(F)(F)F)(OCC)OCC`, the result was inactive. On the same count and under the same terms, as for `FC(F)(F)C(F)(F)C(F)(F)CI`, the entry is “inactive”; as for `O=S(=O)(O)C(F)(F)C(F)(F)C(F)(F)C(F)(F)C(F)(F)C(F)(F)C(F)(F)F`, “inactive”; as for `O=C(O)C(F)(F)C(F)(F)C(F)(F)C(F)(F)F`, “inactive”. Turning to `O=C(O)C(F)(F)C(F)(F)C(F)(F)F`, the outcome was inactive.

Take `FC(F)(F)C(F)(F)C(F)(F)C(F)(F)C(F)(F)C(F)(F)C(F)(F)C(F)(F)F`: the outcome was inactive. For the compound `FC(F)(F)C(F)(F)C(F)(F)C(F)(F)CCI`, the result was inactive. For `O=S(=O)(OCC(F)F)C(F)(F)F`, the concentration at half-maximal activity (AC50) is 0.324 µM (active) and the result was inactive.

`CCCCCCCCC(F)(F)C(F)(F)C(F)(F)C(F)(F)C(F)(F)C(F)(F)F`: the result was inactive. `C=CC(F)(F)C(F)(F)C(F)(F)C(F)(F)C(F)(F)C(F)(F)C(F)(F)C(F)(F)F`: the result was inactive. On the same count and under the same terms, as for `COC(=O)CCC(F)(F)C(F)(F)C(F)(F)C(F)(F)F`, the entry is “inactive”; as for `CC(C)(C)C(=O)CC(=O)C(F)(F)C(F)(F)C(F)(F)F`, “inactive”. Same read-out and setting: then `FC(F)(F)C(F)(F)CNCC(F)(F)C(F)(F)F`, with “inactive”; and `O=P(O)(O)OCCC(F)(F)C(F)(F)C(F)(F)C(F)(F)C(F)(F)C(F)(F)F`, with “inactive”; and `FC1CC(F)(F)C(F)(F)C1(F)F` (configuration not stated), with “inactive”. The same measure, in the same setting: as for `FC(F)(F)C(F)(F)C(F)(F)N(C(F)(F)C(F)(F)C(F)(F)F)C(F)(F)C(F)(F)C(F)(F)F`, the entry is “inactive”; as for `OCC(F)(F)C(F)(F)C(F)(F)C(F)(F)C(F)(F)C(F)F`, “inactive”. Regarding `C=CC(=O)OCC(F)(F)C(F)(F)C(F)(F)C(F)(F)COC(=O)C=C`, the AC50 is 23.3 µM (active) and 43 µM (active). Still for that read-out and setting: then `O=C(O)C(F)(F)C(F)(F)C(F)(F)C(F)(F)C(F)(F)C(F)(F)C(F)(F)C(F)(F)Cl`, with 32.8 µM (active) and 37.8 µM (active). For the compound `O=C(O)C(F)(F)C(F)(F)F`, the outcome was inactive. Still for that read-out and setting: as for `N=C(N)C(F)(F)C(F)(F)C(F)(F)C(F)(F)C(F)(F)C(F)(F)C(F)(F)F`, the entry is “inactive”.
